CBFb RUNX1 block: blocks binding between human CBF-beta and RUNX1; AlphaScreen CBFb-His/RUNX1-biotin binding, biochemical; Q01196+Q13951; 230,000 tested, under 10 active; Potency, µM (titrated, usually from 59.8 µM), inactives show at the top dose activity, negative = inhibition, actives largely listed as inhibitors; further: % of control where 0% means no effect
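Room-temperature protein-protein interaction test with 30 nM each of His-tagged CBF-beta and biotinylated RUNX1, 15 min with compound, then 90 min with nickel plus streptavidin beads. Signal read in AlphaScreen mode.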
ERK EGF inh: inhibitors of EGF-stimulated ERK signaling pathway; 130,000 tested, 0.41% active; Potency, µM (top dose mostly 11.5 µM), inactives show at the top dose activity change, negative = inhibition, actives largely listed as inhibitors; HEK293-V1b, EGF-stimulated phospho-ERK AlphaScreen;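 further: potency means the concentration at half of the fitted maximal effect; plate controls were stimulated vehicle wells for no effect and unstimulated vehicle basal for full effect; nearly all actives have a fitted effect of over 55% in size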
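Phospho-ERK1/2 measured by AlphaScreen (SureFire) after 5 min 25 nM EGF stimulation of V1b-expressing HEK293 cells preincubated 30 min at 37C with titrated compounds; data scaled to DMSO and EGF controls, Hill-fitted AC50.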
RGS12 GoLoco inh: blocks human Gai1 binding to RGS12 GoLoco peptide, red readout; P63096; Gai1:RGS12 GoLoco peptide FP, rhodamine, 10 min; Potency, µM (top dose mostly 61.6 µM), for inactives: at the highest dose activity, negative = inhibition, most hits filed as inhibitors; 230,000 tested, 0.44% active; active means well fitted inhibition curve with a large enough effect, not every such curve was filed as active; inactive means no such curve, though single readings can be large or run the other way; further: potency means the concentration at half of the fitted maximal effect; on the % scale 0 is the no-effect control and ±100 the full control effect; nearly all actives have a fitted effect of over 30% in size
Target sequence (P63096 whole entry, looked up): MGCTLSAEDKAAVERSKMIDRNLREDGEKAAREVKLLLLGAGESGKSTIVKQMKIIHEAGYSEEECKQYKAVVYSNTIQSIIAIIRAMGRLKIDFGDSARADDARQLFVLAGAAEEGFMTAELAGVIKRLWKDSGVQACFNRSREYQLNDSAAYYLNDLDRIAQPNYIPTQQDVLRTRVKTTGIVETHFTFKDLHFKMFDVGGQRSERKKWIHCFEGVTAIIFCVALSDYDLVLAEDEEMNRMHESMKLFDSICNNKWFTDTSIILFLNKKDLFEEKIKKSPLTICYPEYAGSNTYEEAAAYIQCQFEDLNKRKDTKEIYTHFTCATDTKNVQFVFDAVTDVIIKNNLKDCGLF
Starred values were filed as active, the others as inactive; ! = repeats disagree; [ ] = remark or other dose. Hits are enriched below; roughly 0.5% of the tested compounds scored in any of these assays. Unless noted, the call rests on the fitted dose curve; in most records, active means well fitted curve in the direction sought with a large enough effect; inconclusive means small, poorly fitted or top-dose-only effect, or another doubt; inactive means no such curve, though single readings can be large; an effect the other way counts as inactive or inconclusive.

Results for O=C(O)c1cc(-c2ccc(/C=C3/SC(=S)N(Cc4ccccc4)C3=O)o2)ccc1Cl ?
CBFb RUNX1 block: inconclusive; ERK EGF inh: -3%; RGS12 GoLoco inh: 50%

Results for O=C1c2ccccc2C(=O)c2c(NC3CCCCC3)ccc(Nc3ccc(S(=O)(=O)O)cc3)c21 ?
RGS12 GoLoco inh: 3.5µM*

How did O=S(=O)(c1cccc(NC(=S)N2CCN(c3cccc(Cl)c3)CC2)c1)C(F)F do in these assays?
CBFb RUNX1 block: 6%; ERK EGF inh: 25µM*; RGS12 GoLoco inh: 10%

How did Nc1ncnc2c1nc(Br)n2[C@@H]1O[C@H]2COP(=O)(O)O[C@@H]2[C@@H]1O do in these assays?
CBFb RUNX1 block: 29%; RGS12 GoLoco inh: 0%

How did CCc1ccc(N=c2c([N+](=O)[O-])nn(-c3ccc4c(c3)OCCO4)n2O)cc1 do in these assays?
ERK EGF inh: 28µM*; RGS12 GoLoco inh: 1%

What do the screens show for `Oc1cc2c(cc1O)[C@H]1c3ccc(O)c(O)c3OC[C@@]1(O)C2`?
CBFb RUNX1 block: 8%[21.7 µM]; ERK EGF inh: 2%; RGS12 GoLoco inh: 4µM*!

What do the screens show for `O=C(/C=C/C(=O)Oc1ccccc1C(=O)O)Oc1ccccc1C(=O)O`?
ERK EGF inh: 28%; RGS12 GoLoco inh: 0%

How did CC(=O)c1c(C)n(CCO)c2ccc(O)cc12 do in these assays?
CBFb RUNX1 block: 8%; RGS12 GoLoco inh: 5%

How did Nc1cc([N+](=O)[O-])ccc1Nc1ccc(O)cc1 do in these assays?
CBFb RUNX1 block: inconclusive; ERK EGF inh: 0%[57.5 µM]; RGS12 GoLoco inh: 1%

What do the screens show for `COc1ccc([C@@H](C)C(=O)c2ccc(O)cc2O)cc1`?
CBFb RUNX1 block: -3%; ERK EGF inh: 2%; RGS12 GoLoco inh: 5%

What do the screens show for `CCCN1/C(=C2/SC(=S)N(CC)C2=O)C=Cc2ccccc21`?
CBFb RUNX1 block: 3%; RGS12 GoLoco inh: 36%

Results for COc1ccc(OC)c(-c2ccc(C(=O)O)o2)c1 ?
CBFb RUNX1 block: -12%[89.1 µM]; RGS12 GoLoco inh: 3%[88.7 µM]

What do the screens show for `Nc1c(CO)nnn1-c1ccccc1`?
CBFb RUNX1 block: -5%; ERK EGF inh: 8%; RGS12 GoLoco inh: 3.2µM*

Results for CC(=O)Nc1cccc(-c2csc(Nc3ccc(Cl)cn3)n2)c1 ?
CBFb RUNX1 block: -8%; ERK EGF inh: 28µM*; RGS12 GoLoco inh: 5%

What do the screens show for `Cc1[nH]n(-c2ccccc2)c(=O)c1N=Nc1ccccc1`?
CBFb RUNX1 block: inconclusive; ERK EGF inh: 16µM*; RGS12 GoLoco inh: 3%

What do the screens show for `Cc1ccc(Nc2nc(=O)c3cccnc3s2)cc1`?
CBFb RUNX1 block: 1%; RGS12 GoLoco inh: 7%

How did CCCCN1C(=O)N(C)C2NC(=O)NC21 (stereo unspecified) do in these assays?
CBFb RUNX1 block: -5%; RGS12 GoLoco inh: 2%

How did Cc1cc2c(nc1C)CCCN2C[C@@H](O)CN1CCN(C)CC1 do in these assays?
CBFb RUNX1 block: -15%[13.1 µM]

How did COc1ccc2nc3ccccc3nc2c1N do in these assays?
ERK EGF inh: 28µM*; RGS12 GoLoco inh: -17%

Results for c1ccc(-c2n[nH]nc2-c2ccccc2)cc1 ?
CBFb RUNX1 block: 4%; RGS12 GoLoco inh: 0%

What do the screens show for `CCCCc1nc2c(c3c1C[C@H](C)OC3)CN(C(=O)NCCCC(=O)OCC)CC2`?
CBFb RUNX1 block: -4%[13.1 µM]; RGS12 GoLoco inh: 6%[14.2 µM]

How did COc1ccc2nc3cccc(OC)c3nc2c1 do in these assays?
CBFb RUNX1 block: -6%; ERK EGF inh: 7%; RGS12 GoLoco inh: 3%

How did CCN1C(=O)/C(=C2/C=Cc3ccccc3N2CC)SC1=S do in these assays?
ERK EGF inh: 16µM*; RGS12 GoLoco inh: -23%

What do the screens show for `COc1ccc(-c2[nH]nc3oc(=O)c(CCO)c(C)c23)cc1`?
CBFb RUNX1 block: 2%; ERK EGF inh: 16µM*; RGS12 GoLoco inh: 14%

What do the screens show for `CN1C(=O)/C(=C/c2ccc(-c3ccccc3[N+](=O)[O-])o2)SC1=Nc1ccc(Cl)c(C(=O)O)c1`?
CBFb RUNX1 block: -9%; ERK EGF inh: 4%; RGS12 GoLoco inh: 14µM*

How did CN(C)c1ncc2ncc(=O)n(C)c2n1 do in these assays?
ERK EGF inh: -4%; RGS12 GoLoco inh: 7%

Results for CC(C)OC(C)C ?
CBFb RUNX1 block: 0%

What do the screens show for `N#Cc1cccc(NC(=O)CSc2nnc(-c3n[nH]c4ccccc34)o2)c1`?
CBFb RUNX1 block: 2%; ERK EGF inh: 32µM*; RGS12 GoLoco inh: -5%

Source: PubChem (National Center for Advancing Translational Sciences (NCATS))
